Results as given in ChEMBL document CHEMBL3988442, “University of Dundee, Small-Polar-MMV Screening Library” (2021).
For some of these results: Potency and affinity values are given separately.

Columns and labels:
Set-up in all cases: scale not given: direction of the effect not stated beside the values
[1] = target: Protein translocase subunit SecA (Escherichia coli (strain K12)) (UniProt P10408); assay: Assay to Identify E. coli SecA ATPase Inhibitors; type: functional; settings: 30 µM
[2] = target: T1, Ubiquitin-activating enzyme e1, putative (Leishmania donovani (strain BPK282A1)) (UniProt E9BSI1); assay: Leishmania donovani Ubiquitin Activating Enzyme (LdE1); type: functional; settings: 30 µM
T1 sequence (whole entry): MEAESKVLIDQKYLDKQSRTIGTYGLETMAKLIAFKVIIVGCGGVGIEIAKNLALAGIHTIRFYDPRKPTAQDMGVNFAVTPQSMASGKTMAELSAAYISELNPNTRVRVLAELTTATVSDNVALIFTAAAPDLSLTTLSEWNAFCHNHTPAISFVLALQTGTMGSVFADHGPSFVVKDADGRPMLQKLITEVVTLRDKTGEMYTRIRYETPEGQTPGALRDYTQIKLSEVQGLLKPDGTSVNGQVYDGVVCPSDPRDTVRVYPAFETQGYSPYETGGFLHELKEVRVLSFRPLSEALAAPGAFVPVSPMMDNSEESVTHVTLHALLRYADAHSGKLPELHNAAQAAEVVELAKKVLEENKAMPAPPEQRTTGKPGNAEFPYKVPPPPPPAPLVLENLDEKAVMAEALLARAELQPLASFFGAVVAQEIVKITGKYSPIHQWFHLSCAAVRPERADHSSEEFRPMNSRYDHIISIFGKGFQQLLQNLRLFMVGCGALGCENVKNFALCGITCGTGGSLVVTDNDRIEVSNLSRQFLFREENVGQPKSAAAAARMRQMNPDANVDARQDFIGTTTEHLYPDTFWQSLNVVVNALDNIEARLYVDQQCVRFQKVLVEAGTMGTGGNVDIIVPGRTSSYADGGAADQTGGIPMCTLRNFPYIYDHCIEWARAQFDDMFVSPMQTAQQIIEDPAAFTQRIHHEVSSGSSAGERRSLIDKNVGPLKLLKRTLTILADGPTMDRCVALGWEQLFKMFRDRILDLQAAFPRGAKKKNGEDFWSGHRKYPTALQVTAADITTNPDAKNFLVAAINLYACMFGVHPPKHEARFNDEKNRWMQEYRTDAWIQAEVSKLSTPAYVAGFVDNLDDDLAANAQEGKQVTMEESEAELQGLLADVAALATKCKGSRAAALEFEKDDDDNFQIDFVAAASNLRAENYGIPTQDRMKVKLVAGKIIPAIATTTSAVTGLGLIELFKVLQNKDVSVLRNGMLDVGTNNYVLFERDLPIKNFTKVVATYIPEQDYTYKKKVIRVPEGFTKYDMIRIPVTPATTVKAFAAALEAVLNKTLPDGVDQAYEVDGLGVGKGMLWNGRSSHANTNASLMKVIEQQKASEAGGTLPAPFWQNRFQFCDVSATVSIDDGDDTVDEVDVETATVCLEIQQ

[3] = target: AMP-activated protein kinase, AMPK (Homo sapiens) (UniProt P54646+O43741+P54619+Q9UGJ0+Q9Y478+Q13131+Q9UGI9); assay: AMP-dependent Kinase enzyme assay. An in vitro enzyme assay that detects ADP turnover that is directly proportional to AMPK activity. This uses naive AMPK that is activated during the assay with MK-8722; type: functional; settings: 30 µM
[4] = target: Sialic acid-binding Ig-like lectin 9 (Homo sapiens) (UniProt Q9Y336); assay: Hs-Siglec9 ALPHAscreen SOP 20170721; settings: 10 µM
[5] = system: Trypanosoma cruzi; assay: Trypanosoma cruzi phosphomannomutase and mannose-1-phosphate guanylyltransferase assay; type: functional; settings: 10 µM
[6] = target: T2, Arginase-2, mitochondrial (Homo sapiens) (UniProt P78540); assay: in vitro enzyme assay to detect the production of urea directly proportional to the activity of Arginase II; type: functional; settings: 33.3 µM; note: in the data most compounds retested in dose-response had high values
T2 sequence (whole entry): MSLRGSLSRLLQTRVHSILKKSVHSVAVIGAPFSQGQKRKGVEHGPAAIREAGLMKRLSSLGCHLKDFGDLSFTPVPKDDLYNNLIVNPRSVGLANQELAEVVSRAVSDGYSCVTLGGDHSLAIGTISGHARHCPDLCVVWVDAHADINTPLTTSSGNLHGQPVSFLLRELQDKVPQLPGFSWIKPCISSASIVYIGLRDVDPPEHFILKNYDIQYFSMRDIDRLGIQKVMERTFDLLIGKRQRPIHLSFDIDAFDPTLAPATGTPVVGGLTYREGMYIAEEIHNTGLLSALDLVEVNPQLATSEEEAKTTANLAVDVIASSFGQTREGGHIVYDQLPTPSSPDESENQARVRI

[7] = target: T3, Proteasome subunit beta (Trypanosoma cruzi) (UniProt O96673); assay: Trypanosoma cruzi proteasome chymotrypsin-like activity (TcProtChymo) assay.; note: in the data most compounds retested in dose-response had high values; type: functional; settings: 9.37 µM
T3 sequence (whole entry): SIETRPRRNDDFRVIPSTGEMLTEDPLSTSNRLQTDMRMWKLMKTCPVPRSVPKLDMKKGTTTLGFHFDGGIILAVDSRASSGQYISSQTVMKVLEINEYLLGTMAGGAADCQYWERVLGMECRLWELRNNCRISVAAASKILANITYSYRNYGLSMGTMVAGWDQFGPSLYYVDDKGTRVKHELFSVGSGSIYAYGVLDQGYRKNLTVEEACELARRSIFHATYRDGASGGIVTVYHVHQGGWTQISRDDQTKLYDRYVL

[8] = species: Homo sapiens; assay: To identify inhibition of the IFN signalling (Jak-Stat) pathway via expression of an eGFP reporter gene under the control of an IFN-stimulated response element (ISRE) containing MxA promoter.; type: functional; settings: 30 µM
[9] = target: T4, Tyrosyl-tRNA synthetase, putative (Trypanosoma cruzi (strain CL Brener)) (UniProt Q4DSP6); assay: Trypanosoma cruzi tyrosyl tRNA synthetase (TcYRS) _High Tyrosine SOP; type: functional; settings: 30 µM; note: in the data most compounds retested in dose-response had high values
T4 sequence (whole entry): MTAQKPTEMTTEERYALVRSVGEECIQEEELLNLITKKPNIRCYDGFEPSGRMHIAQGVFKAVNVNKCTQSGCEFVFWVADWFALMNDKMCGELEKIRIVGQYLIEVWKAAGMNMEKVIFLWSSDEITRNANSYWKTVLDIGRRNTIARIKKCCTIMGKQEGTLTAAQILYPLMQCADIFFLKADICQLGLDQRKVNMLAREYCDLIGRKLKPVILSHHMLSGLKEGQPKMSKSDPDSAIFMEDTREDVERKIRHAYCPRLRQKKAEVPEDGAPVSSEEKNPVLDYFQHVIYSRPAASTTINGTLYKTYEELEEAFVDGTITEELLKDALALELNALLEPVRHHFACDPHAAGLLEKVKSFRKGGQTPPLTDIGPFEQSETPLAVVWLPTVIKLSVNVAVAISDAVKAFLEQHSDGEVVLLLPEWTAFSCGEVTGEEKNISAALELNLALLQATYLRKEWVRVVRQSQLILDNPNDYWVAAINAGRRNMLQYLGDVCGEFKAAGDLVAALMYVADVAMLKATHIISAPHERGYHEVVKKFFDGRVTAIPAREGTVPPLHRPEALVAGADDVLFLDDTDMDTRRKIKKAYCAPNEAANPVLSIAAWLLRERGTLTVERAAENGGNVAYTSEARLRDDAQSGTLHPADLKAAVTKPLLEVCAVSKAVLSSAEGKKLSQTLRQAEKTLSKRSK

[10] = target: T4, Tyrosyl-tRNA synthetase, putative (Trypanosoma cruzi (strain CL Brener)); assay: Trypanosoma cruzi tyrosyl tRNA synthetase (TcYRS) SOP; type: functional; settings: 30 µM
[11] = target: Chromo domain-containing protein 1 (Saccharomyces cerevisiae (strain ATCC 204508 / S288c) (Baker's yeast)) (UniProt P32657); assay: ScCHD-1 Enzyme Inhibition Assay; type: functional; settings: 30 µM; note: in the data most compounds retested in dose-response had high values
Chain of Chromo domain-containing protein 1 (Saccharomyces cerevisiae (strain ATCC 204508 / S288c) (Baker's yeast)) (P32657 whole entry, the tested form may be a part): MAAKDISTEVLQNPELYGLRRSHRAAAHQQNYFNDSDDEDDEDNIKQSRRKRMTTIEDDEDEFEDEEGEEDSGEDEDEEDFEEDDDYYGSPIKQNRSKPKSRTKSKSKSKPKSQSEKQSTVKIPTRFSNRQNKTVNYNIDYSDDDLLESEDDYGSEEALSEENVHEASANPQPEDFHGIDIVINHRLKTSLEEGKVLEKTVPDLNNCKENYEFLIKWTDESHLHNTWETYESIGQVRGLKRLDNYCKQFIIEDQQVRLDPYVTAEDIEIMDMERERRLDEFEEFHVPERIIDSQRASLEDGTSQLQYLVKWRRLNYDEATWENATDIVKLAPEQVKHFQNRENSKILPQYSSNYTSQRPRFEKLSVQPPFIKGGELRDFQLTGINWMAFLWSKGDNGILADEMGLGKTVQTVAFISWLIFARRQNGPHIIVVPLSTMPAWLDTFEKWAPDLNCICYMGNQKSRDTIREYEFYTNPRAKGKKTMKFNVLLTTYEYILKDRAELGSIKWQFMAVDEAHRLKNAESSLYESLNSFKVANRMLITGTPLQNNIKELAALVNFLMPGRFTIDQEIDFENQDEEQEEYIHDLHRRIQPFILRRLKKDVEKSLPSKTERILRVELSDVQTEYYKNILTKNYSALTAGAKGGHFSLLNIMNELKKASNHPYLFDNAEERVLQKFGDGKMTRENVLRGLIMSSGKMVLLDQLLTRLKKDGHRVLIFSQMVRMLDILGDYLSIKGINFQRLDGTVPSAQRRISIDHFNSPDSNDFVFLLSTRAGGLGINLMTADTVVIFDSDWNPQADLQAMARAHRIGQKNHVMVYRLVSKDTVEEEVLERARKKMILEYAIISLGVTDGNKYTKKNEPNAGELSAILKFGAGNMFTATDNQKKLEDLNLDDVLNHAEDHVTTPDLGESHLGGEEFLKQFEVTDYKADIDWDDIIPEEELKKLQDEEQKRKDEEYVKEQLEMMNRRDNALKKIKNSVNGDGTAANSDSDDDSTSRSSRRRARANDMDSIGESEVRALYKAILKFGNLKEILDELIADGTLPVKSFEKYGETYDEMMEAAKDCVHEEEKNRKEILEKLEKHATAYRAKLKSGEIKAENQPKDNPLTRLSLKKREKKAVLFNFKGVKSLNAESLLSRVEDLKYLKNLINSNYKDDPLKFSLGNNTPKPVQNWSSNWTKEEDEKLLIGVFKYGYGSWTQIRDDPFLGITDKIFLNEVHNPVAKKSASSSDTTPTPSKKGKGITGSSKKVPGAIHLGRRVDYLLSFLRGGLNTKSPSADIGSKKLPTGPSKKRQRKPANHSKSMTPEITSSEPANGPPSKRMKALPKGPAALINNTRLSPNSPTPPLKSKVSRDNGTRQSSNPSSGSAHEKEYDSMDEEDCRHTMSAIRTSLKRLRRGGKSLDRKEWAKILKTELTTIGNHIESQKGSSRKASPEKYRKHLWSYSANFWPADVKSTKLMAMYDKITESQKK

Chain of Protein translocase subunit SecA (Escherichia coli (strain K12)) (P10408 whole entry): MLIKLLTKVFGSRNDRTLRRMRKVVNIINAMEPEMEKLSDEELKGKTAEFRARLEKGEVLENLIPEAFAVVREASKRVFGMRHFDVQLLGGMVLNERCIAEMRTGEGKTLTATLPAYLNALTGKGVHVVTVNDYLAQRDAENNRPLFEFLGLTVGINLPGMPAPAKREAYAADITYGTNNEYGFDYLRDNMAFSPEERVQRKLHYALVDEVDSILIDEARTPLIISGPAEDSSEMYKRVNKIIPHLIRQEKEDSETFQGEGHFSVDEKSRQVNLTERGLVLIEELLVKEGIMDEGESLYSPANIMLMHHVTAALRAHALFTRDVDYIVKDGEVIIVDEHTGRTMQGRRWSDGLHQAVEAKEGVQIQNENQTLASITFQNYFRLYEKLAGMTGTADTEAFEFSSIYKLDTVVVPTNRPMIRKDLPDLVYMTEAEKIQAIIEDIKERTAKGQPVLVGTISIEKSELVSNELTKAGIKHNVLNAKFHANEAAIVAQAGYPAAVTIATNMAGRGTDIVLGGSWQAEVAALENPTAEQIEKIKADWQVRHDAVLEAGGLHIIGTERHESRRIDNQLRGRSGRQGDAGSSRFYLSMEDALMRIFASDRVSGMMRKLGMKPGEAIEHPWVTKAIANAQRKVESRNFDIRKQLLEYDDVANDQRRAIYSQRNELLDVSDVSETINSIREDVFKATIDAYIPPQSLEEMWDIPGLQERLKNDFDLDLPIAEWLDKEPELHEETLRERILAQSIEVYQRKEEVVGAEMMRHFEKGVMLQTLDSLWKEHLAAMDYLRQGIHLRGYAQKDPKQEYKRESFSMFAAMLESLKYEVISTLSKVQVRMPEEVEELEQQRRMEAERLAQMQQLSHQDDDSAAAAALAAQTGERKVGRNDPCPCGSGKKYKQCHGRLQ
Chain of Sialic acid-binding Ig-like lectin 9 (Homo sapiens) (Q9Y336 whole entry): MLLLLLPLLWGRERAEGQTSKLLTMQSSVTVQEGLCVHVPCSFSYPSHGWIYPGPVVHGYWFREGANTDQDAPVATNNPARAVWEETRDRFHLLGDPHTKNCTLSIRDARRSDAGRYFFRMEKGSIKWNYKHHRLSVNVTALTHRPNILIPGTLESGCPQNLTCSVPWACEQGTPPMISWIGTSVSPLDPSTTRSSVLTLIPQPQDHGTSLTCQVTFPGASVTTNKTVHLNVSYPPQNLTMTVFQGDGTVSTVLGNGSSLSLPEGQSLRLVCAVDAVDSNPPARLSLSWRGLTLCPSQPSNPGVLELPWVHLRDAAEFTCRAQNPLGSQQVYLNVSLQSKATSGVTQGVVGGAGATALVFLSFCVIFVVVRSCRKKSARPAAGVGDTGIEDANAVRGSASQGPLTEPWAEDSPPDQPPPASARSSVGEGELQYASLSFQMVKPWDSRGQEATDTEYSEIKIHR

Row | Structure (SMILES) | Percent Effect [1] | Percent Effect [2] | Percent Effect [3] | Percent Effect [4] | Percent Effect [5] | Percent Effect [6] | Percent Effect [7] | Percent Effect [8] | Percent Effect [9] | Percent Effect [10] | Percent Effect [11]
1 | CN(CCc1ccccc1)c1cnn(CC(=O)N2CCSCC2)c(=O)c1 | -1.2% | 0% | 19.7% | 12.4% | -4.5% | 2.73% | -1.6% | 4.15% | 1.07% | 2.5% | 0.365%
2 | CCCNC(=O)CNc1ccc(C(=O)N2CCCCC2C)cc1C (stereo unspecified) | -7.8% | 18.2% | 1.99% | -9.58% | -8.99% | 0.712% | 8.62% | 35.5% | 5.83% | 12.2% | -8%
3 | C=C(C)C(=O)N1CCC(C(=O)c2cc(C)cnc2N)CC1 | -7.55% | 5.33% | 0.0671% | 1.76% | 7.09% | -1.63% | 5.55% | 11.8% | 7.45% | 14.1% | -3.43%
4 | CCS(=O)(=O)Nc1ccc(C(=O)NCCCN2CCCC2)cc1 | -2.09% | 13.2% | 2.99% | -3.93% | -3.8% | 0% | 19.1% | -9% | 4.25% | 7.79% | -4.55%
5 | Cc1csc([C@@H]2C[C@@H]3CCN(C(=O)c4ccnnc4)C[C@H]3O2)n1 | 0.296% | 2.6% | 5.97% | 6.2% | -0.296% | -0.645% | -0.174% | 12.4% | 6.35% | 8.97% | -1.14%
6 | CCc1nc(NS(=O)(=O)c2ccc(F)cc2C)no1 | -4.36% | -2.67% | -5.09% | 21.3% | 8.67% | -0.521% | -0.872% | 15.9% | 0.546% | 6.17% | -1.94%
7 | CCN1CC(C(=O)N(C)Cc2ccon2)CC1=O (stereo unspecified) | -8.65% | 0% | -1.95% | -7.7% | -2.44% | -2.73% | 7.47% | 13.7% | -1.07% | -1.24% | -3.83%
8 | CC1c2ncc(COc3cccnc3)n2CCN1C(=O)Cc1ccco1 (stereo unspecified) | -6.11% | 6.67% | 2.02% | 6.28% | -2.36% | -3.7% | 6.84% | -8.23% | 2.12% | 7.69% | 0.38%
9 | CCOC(=O)N1CCN(Cc2ccc(OCc3nccn3C)cc2)CC1 | -5.3% | 23.4% | 3.48% | -0.124% | 0.562% | 1.42% | 13.7% | 11.1% | 9.71% | 14.6% | -7.78%
10 | CN1C(=O)CC(C(=O)O)C12CCN(Cc1ccc(F)cc1Cl)CC2 (stereo unspecified) | -3.75% | 2.67% | -7.2% | 5.97% | 3.41% | -0.521% | 16% | 15.5% | 8.2% | 13.6% | -3.62%
11 | Cc1cc(C)c2nc(CN3CCOC(CCO)C3)cc(O)c2c1 (stereo unspecified) | -2.9% | 2.7% | -1.47% | 5.2% | 0.965% | -2.38% | 10.3% | -6.99% | 4.76% | 14.6% | -1.34%
